Sampled rows, rich in hits. Any-hit rate of the full collection: about 1.7%.
Neddylation inh = blocks human cullin neddylation; P61081+Q13564; TR-FRET cullin neddylation, biochemical; inhibition, % at 25 µM; 360,000 compounds, 0.58% hits; AID 651699; in the data active means inhibition above about 36%
Rin1 Abl inh = inhibitors of human Rin1-Abl protein interaction. inhibition, % at 7.35 µM. TR-FRET Rin1/Abl binding, biochemical. 360,000 compounds, 0.4% hits. P00519+Q13671; in the data active means inhibition above about 5%, passing the limit was not always enough
SUMO1-SIM PPI = alters human SUMO1 binding to SIM partners; SUMO1 binding to a labelled peptide, TR-FRET, 1 h; P63165; AID 602429; 360,000 compounds, 0.33% hits; inhibition, % at 20 µM; in the data active means inhibition above about 37%
Target sequence (P63165 whole entry, looked up): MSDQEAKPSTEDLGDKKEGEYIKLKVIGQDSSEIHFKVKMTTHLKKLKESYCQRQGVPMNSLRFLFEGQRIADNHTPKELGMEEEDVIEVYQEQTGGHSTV
ATG4B inh = blocks human ATG4B protease cleavage of LC3 substrate | ATG4B cleavage of LC3-PLA2, NBD-HPC fluorescence, 1 h | inhibition, % at 8.33 µM | Q9Y4P1 | 340,000 compounds, 0.51% hits
Target sequence (Q9Y4P1 whole entry, looked up): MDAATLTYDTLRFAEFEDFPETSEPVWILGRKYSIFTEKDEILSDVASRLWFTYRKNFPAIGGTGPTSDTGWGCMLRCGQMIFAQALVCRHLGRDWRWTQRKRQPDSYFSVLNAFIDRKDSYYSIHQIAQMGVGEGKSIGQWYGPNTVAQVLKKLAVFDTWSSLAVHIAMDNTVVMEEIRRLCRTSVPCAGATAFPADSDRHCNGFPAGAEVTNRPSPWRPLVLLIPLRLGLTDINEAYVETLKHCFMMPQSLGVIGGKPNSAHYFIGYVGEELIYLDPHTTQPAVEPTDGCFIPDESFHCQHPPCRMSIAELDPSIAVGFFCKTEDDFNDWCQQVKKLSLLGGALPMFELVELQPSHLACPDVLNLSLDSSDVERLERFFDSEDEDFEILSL
Neddyl inh conf = confirmation of human cullin neddylation inhibitors. shares compounds with Neddylation inh. TR-FRET cullin neddylation biochemical assay. calls only at 25 µM. 1,800 compounds, 13% hits. AID 652217;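 further: neddylation substrate is the cullin 1 ring ligase complex with SKP2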
* hit, by the source's call; i = inactive; · = no result given; + = active, no number. Unless noted, no stated cut-off is given here; in the data, active means inhibition above about 40%; inactive means the rest.

SMILES	Neddylation inh	Rin1 Abl inh	SUMO1-SIM PPI	ATG4B inh	Neddyl inh conf
CC1(Oc2ccc(Cl)cc2)CCN(Cc2ccc(-c3ccccn3)cc2)C1 (centres undefined)	6.5	-5.4	-4.6	·	·
Cc1ccc2c(c1C)NC(C(=O)O)C1CC=CC21 (centres undefined)	4.5	6.6	86.5*	13.7	·
Cc1cc(N/C(=N/S(=O)(=O)c2ccc(F)cc2)c2ccccc2)n(-c2ccccc2)n1	51.8*	-3.9	14.6	-3.3	i
Cc1cccc(CN2CCN(C3CN(Cc4cn(Cc5ccc(F)cc5)nn4)S(=O)(=O)C3)CC2)c1 (centres undefined)	-0.8	·	-0.1	·	·
Clc1ccc(C(c2cccs2)N2CCNCC2)cc1 (centres undefined)	-0.8	1.8	-6.7	·	·
O=C(NCCC(=O)N1CCN(c2ccc(F)cc2)CC1)c1ccco1	6.8	-4.2	-1.1	-5.6	·
C/C=C(\C)C(=O)O[C@H](c1cc2ccc(=O)oc2cc1OC)[C@@H](O)C(C)(C)O	36.6*	0.8	3.1	-3.9	i
COc1ccc(S(=O)(=O)N2CCCC(C(=O)N3CCN(Cc4ccccc4)CC3)C2)cc1Cl (centres undefined)	-9.5	2.4	1.4	·	·
CCOC(=O)C1=CCC(c2ccc(N(CC)CC)cc2)N(S(=O)(=O)c2ccc(C)cc2)C1c1ccc([N+](=O)[O-])cc1 (centres undefined)	4.5	·	2.9	·	·
O=C(CSc1cccc[n+]1[O-])Nc1cc2c(cc1Cl)C(=O)c1ccccc1C2=O	-43.0	-4.2	41.1*	-3.1	·
COc1ccccc1N1CCN(C(=O)c2cc3c(s2)-c2ccccc2OC3)CC1	42.8*	0.3	29.3	2.3	i
O=C1NC[C@H](CCCCN2C[C@@H](Cc3ccccc3)N(CC3CCCCC3)C(=O)C2=O)N(CCC2CCCCC2)C1=O	0.4	·	7.1	·	·
CCN1CCc2c(sc(NC(=O)c3ccc4ccccc4c3)c2C(N)=O)C1	41.1*	-5.2	-34.8	·	·
COc1cc2c3nnc(-c4ccc(F)cc4)c-3cn(Cc3ccc(C)cc3)c2cc1OC	38.3*	-3.8	-2.5	-16.0	·
C=CCOc1c(CNc2cccc(C(=O)O)c2)cccc1OCC	47.4*	-0.7	0.7	-6.7	i
Cc1cccn2c(=O)c3cc(C(=O)N4CCCCC4C)sc3nc12 (centres undefined)	50.6*	-0.6	-29.0	4.5	+
COc1cc2c(cc1NC(=O)COc1ccccc1OC)oc1ccccc12	-6.0	3.3	-0.9	3.1	·
CCOC(=O)N1CCC(NC(=O)C(NS(=O)(=O)c2cccc3nsnc23)c2ccccc2)CC1 (centres undefined)	-30.6	4.5	46.0*	-4.8	·
CCCCN(CC)C(=O)c1cc2c(=O)n3cccc(C)c3nc2s1	62.0*	-2.7	-27.3	5.2	·
COc1ccccc1C(=O)Nc1ccc2c(c1)nc1n2CCN(Cc2ccccc2)C1	53.7*	0.9	3.7	5.7	i
C/C(=N\NC(=O)c1ccncc1)c1ccc(N2CCOCC2)cc1	3.8	-2.6	-6.3	5.0	·
Cc1c(C)c(C)c(C(=O)c2ccc(NC(=O)c3ccccc3C(=O)O)cc2)c(C)c1C	-424.1	-1.2	2.3	94.0*	·
CCOc1ccc2oc(C(=O)NCC3CCCO3)c(C)c2c1 (centres undefined)	45.8*	1.0	4.4	-3.3	+
CCOc1ccc2oc(C(=O)NNC(=O)c3csc(N4CCOCC4)n3)c(C)c2c1	41.4*	2.4	-5.3	-5.8	i
N#Cc1ccccc1CN1C(=O)S/C(=C/c2cccn2-c2ccc(C(=O)O)cc2)C1=O	-15.3	-1.1	-13.1	13.0	·
SMILES	Neddylation inh	Rin1 Abl inh	SUMO1-SIM PPI	ATG4B inh	Neddyl inh conf
CCCCCCN1CCN(C2CN(Cc3cn(Cc4cccc(C(F)(F)F)c4)nn3)S(=O)(=O)C2)CC1 (centres undefined)	1.9	·	1.9	·	·
CCCCc1cc(=O)oc2cc(OC3CCCCC3=O)ccc12 (centres undefined)	38.6*	-0.4	4.6	-5.4	i
CC(C)C[C@@H](CN1CCC[C@H]1CN1C(=O)C(=O)NC[C@@H]1Cc1ccc(O)cc1)N1C[C@H](Cc2ccccc2)N(CC2CCCCCC2)C(=O)C1=O	7.5	·	1.9	·	·
CCC1CC(=O)CCN1S(=O)(=O)c1ccc(C)cc1 (centres undefined)	-7.5	-5.1	-1.0	-3.7	·
Cc1ccc2nc(Cl)cc(=O)n2c1	43.5*	-0.3	-14.5	9.3	i
Cc1c(NC(=O)c2ccccc2)c(=O)n(-c2ccccc2)n1C	0.6	-3.2	19.6	0.8	·
Cn1c(NCc2cccnc2)nc2cc(-c3cccc(C(=O)NCCO)c3)sc2c1=O	-66.0	-4.4	-19.5	·	·
CCCCCC(=O)Nc1cc(S(=O)(=O)O)cc2cc(S(=O)(=O)O)cc(O)c12	32.6	9.8	118.5*	43.0*	·
Oc1c(Br)cc(C=Nc2ccc3nc(-c4ccccc4)[nH]c3c2)c(O)c1Br	·	·	·	21.2	·
Cc1cc2nc(-c3ccc(Cl)cc3)c(Cc3ccsc3)n2c(C)c1Br	-19.6	·	8.6	·	·
COc1cccc(/C=N/c2oc(-c3ccccc3)cc2C#N)c1O	45.7*	2.5	-2.5	31.6	i
CCOC(=O)c1c(NC(=O)COC(=O)c2ccc(O)cc2)sc(C(=O)N(C)C)c1C	-56.4	4.8	11.6	-11.5	·
COC(=O)c1ccc(COc2ccccc2OC)o1	-0.1	-0.9	-0.2	-2.9	·
COc1ccc(-n2c(CCc3ccccc3)nnc2SCC(=O)c2ccc(Cl)cc2)cc1	3.2	2.5	-4.9	13.0	·
N#Cc1cc2c(nc1SCC(=O)Nc1sc3c(c1C#N)CCC3)CCC2	-47.4	-3.7	-0.8	-6.3	·
Cc1ccc(-n2nc3ccc(NC(=O)C(C)C)cc3n2)cc1	43.2*	-3.7	-6.4	-3.6	i
Cc1ccc(NC(=S)NCCSc2ccc(Cl)cc2)c(C)c1	1.6	0.5	1.0	9.2	·
COc1ccccc1N1CCN(C(=O)c2cc3c(=O)n4cccc(C)c4nc3s2)CC1	49.1*	-1.0	-26.9	-1.5	+
CC(C)(C)C(C(=O)NCc1ccccc1)N1CCN(CCN2CCOCC2)CC1 (centres undefined)	7.6	·	3.9	·	·
CCCc1cc(=O)oc2c(C)c(OC3CCCCC3=O)ccc12 (centres undefined)	34.6	-1.0	1.4	4.0	·
C/C(=N\NC(=O)c1ccc(OC2OCCOC2Oc2ccc(C(=O)N/N=C(\C)c3ccncc3)cc2)cc1)c1ccncc1 (centres undefined)	-2.6	3.6	78.3*	8.0	·
COC(=O)COc1ccc2oc(=O)cc(-c3cc4cccc(OC)c4o3)c2c1	41.9*	0.2	40.1*	0.6	i
COc1ccc(C(=O)Nc2nnc(CC(=O)N/N=C/c3ccc(O)cc3O)s2)cc1	33.9	-0.1	78.6*	·	·
COc1ccc(C)cc1NC(=O)c1nn(-c2ccccc2)cc1OC	49.1*	0.1	7.4	19.3	i
O=C1NC(c2cccc3ccccc23)Nc2ccccc21 (centres undefined)	·	-1.0	5.2	3.7	·
CCCCn1nnnc1C(c1ccc(OC)cc1)N1CCN(C/C=C/c2ccccc2)CC1 (centres undefined)	-1.2	-3.3	4.3	·	·
O=C(NC1CCCCC1)N(CCO)Cc1cc2cc3c(cc2[nH]c1=O)OCCO3	44.3*	4.6	-0.9	-5.2	i
Cc1ccc(C(=O)N/N=C\c2ccc(-c3ccc(Cl)c(Cl)c3)o2)cn1	42.9*	-0.7	-11.4	-13.2	i

High-throughput results (PubChem BioAssay)
